Results filed as inconclusive are left out. Where a call stands in place of a potency, no number is given. A number with no mark means an inactive call. The source made the active and inactive calls. Calls come from the whole dose curve; as a rule, active = well fitted cell-killing curve with a large enough effect; inconclusive = small, poorly fitted or top-dose-only effect, or effect the other way; inactive = no such curve, though single readings can be large or run the other way.
Experiment: Viability qHTS for spleen associated tyrosine kinase inhibitor (SYKi) naive MV4-11 cells (AID 1963823); note: nearly all actives have a fitted effect of over 40% in size
Conditions: MV4-11 AML viability, CellTiter-Glo luminescence, 72 h; series mostly up to 45 µM
Outline: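 SYKi-naive MV4-11 AML cells, 500 per well, were exposed to library compounds for 72 hr at 37 C, 5% CO2. Viability was then read by CellTiter-Glo luminescence after 10 min at room temperature.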
Potency is the fitted concentration of half-maximal effect.

| SMILES | viability (% of control) | Potency |
| --- | --- | --- |
| CC1(C)CC[C@]2(C(=O)O[C@@H]3O[C@H](CO)[C@@H](O)[C@H](O)[C@H]3O)CC[C@]3(C)C(=CCC4[C@@]5(C)CC[C@H](O[C@H]6O[C@H](CO)[C@@H](O)[C@H](O[C@@H]7O[C@H](CO)[C@@H](O)[C@H](O)[C@H]7O)[C@H]6O)C(C)(C)C5CC[C@]43C)[C@@H]2C1 (stereo not given in full) | 84% [at 9.25 µM] |  |
| C=C1C(=O)O[C@@H]2/C=C(\C)CC/C=C(\C(=O)O[C@@H]3O[C@H](CO)[C@@H](O)[C@H](O)[C@H]3O)CC[C@@H]12 |  | inactive |
| CC1=C2C3OC(=O)C(C)C3(O)CCC2(C)CCC1 (stereo not given) |  | inactive |
| CCC(CC)C(=O)Nc1sc2c(c1C#N)CCC(C(C)(C)CC)C2 (stereo not given) |  | 2.06 µM (active) |
| COC(=O)C1C(c2ccc(O)cc2)C(C(=O)O)C1c1ccc(O)cc1 (stereo not given) |  | inactive |
| COc1ccc(-c2c(C)c(C(=O)NN3CCCCC3)nn2-c2ccc(Cl)cc2Cl)cc1 |  | 16.4 µM (active) |
| CCCC(=O)O[C@@H]1[C@@H]2[C@@H](OC(C)=O)[C@]3(C)C(=O)[C@H]4[C@@H](OC(C)=O)C(C)(C)C[C@H]4[C@]3(C)C(=O)[C@@]2(OC(C)=O)C[C@@H]1C |  | inactive |
| C=C1[C@@H](OC(C)=O)CC[C@@]2(C)[C@@H](OC(C)=O)[C@H](OC(C)=O)C3=C(C)C[C@H](OC(=O)C(C)CC)[C@@H]([C@@H](OC(C)=O)[C@H]12)C3(C)C (stereo not given in full) |  | 1.53 µM (active) |
| Cc1c(C2=CCN(C(=O)N(C)C(C)C)CC2)nnn1-c1cccnc1F |  | inactive |
| CNc1nc(-c2ccc3c(N)n[nH]c3c2)cc(N2CC(C(=O)NC3CCCCC3)CCC2C)n1 (stereo not given) |  | 2.31 µM (active) |
| CCc1c(C)nc2c(-c3cnn(-c4cc(CO)ccn4)c3)c[nH]n2c1=O |  | inactive |
| CC/C(C)=C/C(=O)OC1C(OC2(C)CCC3C(C4C(C)CCC42)C3(C)C)OC(C)C(O)C1O (stereo not given) |  | 8.93 µM (active) |
| COCCN1CCC(C(=O)NO)(S(=O)(=O)c2ccc(Oc3ccc(OC(F)(F)F)cc3)cc2)CC1 |  | 20.6 µM (active) |
| COc1cc2c(cc1O)[C@H](c1ccc(O[C@@H]3O[C@H](CO)[C@@H](O)[C@H](O)[C@H]3O)c(OC)c1)[C@@H](CO)[C@](O)(CO)C2 |  | inactive |
| CC1CCC2(O1)C(C)(C)CC(O[C@@H]1O[C@H](CO[C@@H]3OC[C@](O)(CO)[C@H]3O)[C@@H](O)[C@H](O)[C@H]1O)CC2(C)O (stereo not given in full) |  | inactive |
| COc1cc2c(cc1O)C1(Cc3ccc4c(c3C1=O)OCO4)N(C)CC2 (stereo not given) |  | inactive |
| C=CC(C)(O)CC[C@H]1C(=C)CCC2[C@](C)(C(=O)O)CCC[C@@]21C (stereo not given in full) |  | inactive |
| N#Cc1ccc(-c2ccc(S(=O)(=O)Nc3cccc(N)n3)cc2)cc1 |  | 8.2 µM (active) |
| CC(C#N)C(C)O[C@@H]1O[C@H](CO)[C@@H](O)[C@H](O)[C@H]1O (stereo not given in full) |  | inactive |
| CCCCOC(=O)NC(=O)C1c2ccccc2Oc2ccccc21 |  | inactive |

| SMILES | viability (% of control) | Potency |
| --- | --- | --- |
| CC1(C)CCC[C@@]2(C)[C@H]1[C@H](O)C=C(CO)[C@]2(O)CO |  | inactive |
| CC(=O)O[C@H]1[C@@]2(O)C[C@H](C)[C@H](OC(=O)c3ccccc3)[C@@H]2[C@@H](OC(=O)CO)[C@]2(OC(C)=O)C[C@H]3C(=O)C(C)(C)C[C@@H]3[C@@]1(C)[C@H]2OC(C)=O |  | inactive |
| C[C@H]1[C@H](C)CC[C@]2(C(=O)O)CC[C@]3(C(=O)O)C(=CCC4[C@@]5(C)CC[C@H](O[C@@H]6O[C@@H](C)[C@H](O)[C@@H](O)[C@H]6O)C(C)(C)C5CC[C@]43C)[C@H]12 (stereo not given in full) |  | inactive |
| C[C@@H]1CC2C3C[C@H](F)C4=CC(=O)C=C[C@]4(C)[C@@]3(F)[C@@H](O)C[C@]2(C)[C@@]1(OC(=O)c1ccco1)C(=O)SCF (stereo not given in full) |  | 6.61 µM (active) |
| CCOc1cccc2c1OC(c1ccc(F)cc1)C([N+](=O)[O-])=C2 (stereo not given) |  | 1.16 µM (active) |
| C=C1CCC2C(C)(C(=O)O)CCCC2(C)C1CC/C(=C\CO)CO (stereo not given) |  | inactive |
| CNCCC(Oc1ccc(C(F)(F)F)cc1)c1ccccc1 (stereo not given) |  | 18.8 µM (active) |
| COc1ccc(CNC(=O)c2sc3nc(C)cc(C)c3c2N)cc1 |  | inactive |
| O=S(=O)(O)c1ccc2cc(N=Nc3cc(S(=O)(=O)O)c4cccnc4c3O)ccc2c1 |  | inactive |
| CC1=C2C(=O)O[C@@H](c3ccoc3)[C@]2(C)CCC1 |  | inactive |
| CC(C)CCC1(O)C(=O)C(C)(C)C(O[C@@H]2O[C@H](CO)[C@@H](O)[C@H](O)[C@H]2O)C(C)(C)C1O (stereo not given in full) |  | inactive |
| C[C@H]1[C@H](C)CC[C@]2(C(=O)O)CC[C@]3(C(=O)O)C(=CCC4[C@@]5(C)CC[C@H](O[C@@H]6O[C@H](C)[C@@H](O)[C@H](O)[C@H]6O)C(C)(C)C5CC[C@]43C)[C@H]12 (stereo not given in full) |  | inactive |
| COc1c2cc(c(O)c1OC)-c1cc(ccc1O)CCC(O)CCCC2 (stereo not given) |  | 12.8 µM (active) |
| COc1cc(C(O)C2COC(c3ccc(OC4OC(CO)C(O)C(O)C4O)c(OC)c3)C2CO)ccc1O (stereo not given) |  | 4.47 µM (active) |
| CC(C)c1c(NC(=O)Nc2ccc(Cl)cc2)c(=O)n(-c2ccccc2)n1C |  | inactive |
| CC(C)(C)NC(=O)[C@H]1CC[C@H]2[C@@H]3CC[C@H]4NC(=O)CC[C@]4(C)[C@H]3CC[C@]12C |  | inactive |
| CC(C(O)/C=C/C(C)(C)O)C1CCC2(C)C3C(=O)C=C4C(CCC(O)C4(C)C)C3(C)CCC12C (stereo not given) |  | inactive |
| CC/C=C/CC1=C(CCCCCCCC(=O)O)CCC1=O |  | inactive |
| CCC(C)C(=O)O[C@H]1[C@@H](O[C@H]2O[C@H](CO)[C@@H](O)[C@H](O)[C@H]2O)O[C@H](CO)[C@@H](O)[C@@H]1O (stereo not given in full) |  | inactive |
| O=C(O)c1c[nH]c2c(ccc3ccccc32)c1=O |  | 23.1 µM (active) |

From PubChem BioAssay (NCATS)
